Screening data deposited in PubChem by National Center for Advancing Translational Sciences (NCATS).
In the library only some 3.8% were active in any assay of this set; here they are far more common.
ELG1 DNA repair = ELG1-dependent DNA repair inhibition | HEK293T ELG1-luciferase reporter, luminescence, 16 h; DNA damage induced by 5-fluorouridine | Potency, µM (series often up to 46.1 µM), without a hit: at the top dose activity change, negative = inhibition, usual class: inhibitors | hit rate 2.3% among 330,000; also: % is scaled to controls: 0 for no effect and ±100 for the full control effect; nearly all actives have a fitted effect of over 55% in size
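Reporter activity after DNA damage by 5-fluorouridine is monitored. Compound-treated cells incubate 16 hr at 37 °C, then ONE-Glo is added for 30 min before luminescence reading.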
Nrf2 inh = Nrf2 pathway inhibition; A549 ARE-Fluc reporter, luciferase luminescence, 18-24 h; Potency, µM (titrated, usually from 46 µM), for the others: at the highest dose activity change, negative = inhibition, actives largely listed as inhibitors; hit rate 2.1% among 360,000; also: % is scaled to controls: 0 for no effect and ±100 for the full control effect; nearly all actives have a fitted effect of over 60% in size
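A549 ARE_Fluc cells, 5000/well, 5% FBS OPTI-MEM; compounds in dose-response, 18-24 h at 37 °C/5% CO2; CellTiter-Fluor viability read (Ex 405/Em 525), then BugLite luciferase luminescence = Nrf2 activity.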
mIDH1 inhibitor = inhibitors of human mutant IDH1 R132H. Potency, µM (highest dose often 76.6 µM), for the others: at the highest dose activity change, negative = inhibition, actives largely listed as inhibitors. IDH1-R132H enzyme, NADPH consumption, diaphorase/resazurin fluorescence. AID 602179. hit rate 0.093% among 390,000. O75874; also: % is scaled to controls: 0 for no effect and ±100 for the full control effect; nearly all actives have a fitted effect of over 65% in size
Target sequence (O75874 whole entry R132H, stated change not applied): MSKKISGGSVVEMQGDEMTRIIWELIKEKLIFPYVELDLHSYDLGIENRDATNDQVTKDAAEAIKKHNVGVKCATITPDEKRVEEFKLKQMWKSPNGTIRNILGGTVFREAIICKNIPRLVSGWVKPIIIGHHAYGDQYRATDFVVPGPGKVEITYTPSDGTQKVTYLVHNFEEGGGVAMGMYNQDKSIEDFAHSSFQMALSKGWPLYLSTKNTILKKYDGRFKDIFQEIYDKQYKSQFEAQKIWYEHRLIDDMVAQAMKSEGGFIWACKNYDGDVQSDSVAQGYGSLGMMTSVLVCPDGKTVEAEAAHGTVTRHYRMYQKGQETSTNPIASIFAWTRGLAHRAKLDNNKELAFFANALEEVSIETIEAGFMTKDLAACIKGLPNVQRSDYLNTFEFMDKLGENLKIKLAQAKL
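IDH1-R132H (0.5 ug/mL dispensed) in pH 7.5 Tris buffer was preincubated 30 min with compound, then given a substrate mix of 0.016 mM NADPH and 2 mM alpha-KG for 80 min at room temperature; remaining NADPH was read by diaphorase/resazurin fluorescence.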
A549 viability = kills or reduces viability of A549 cells in Nrf2 counter-screen; A549 ARE-Fluc cells, CellTiter-Fluor viability, 18-24 h; Potency, µM (doses to about 46 µM), for inactives: top-dose activity change, negative = cytotoxicity, hits mostly inhibitors; hit rate 0.16% among 390,000; AID 504648; also: % is scaled to controls: 0 for no effect and ±100 for the full control effect
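A549 ARE-Fluc cells in 5% FBS OPTI-MEM, 5000 cells/well, rested 2 h then exposed to compounds in concentration-response for 18-24 h at 37 °C. Viability by CellTiter-Fluor fluorescence (Ex 405/Em 525) after 30 min; luciferase luminescence (BugLite, 15 min, RT) read afterwards.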
Nrf2 activator = Nrf2 pathway activation; Potency, µM (top dose mostly 46.1 µM), for the others: at the top dose activation, actives largely listed as activators; hit rate 0.31% among 410,000; AREc32 ARE-luciferase reporter (MCF7-derived line), luminescence, 24 h; also: % of control where 0% means no effect; nearly all actives have a fitted effect of over 65% in size
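Quantitative high-throughput format: AREc32 reporter cells, 1000 per well, received compound by pin transfer and were incubated 24 hr at 37 deg C, 5% CO2, before Steady-Glo luminescence detection.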
* hit, by the source's call; ? = inconclusive; nt = not tested or not shown; [ ] = remark or other dose. Calls follow the shape of the dose curve; as a rule, active = well fitted curve in the direction sought with a large enough effect; inconclusive = small, poorly fitted or top-dose-only effect, or another doubt; inactive = no such curve, though single readings can be large; an effect the other way counts as inactive or inconclusive. Potency is read from the fitted curve at half-maximal effect.

SMILES | ELG1 DNA repair | Nrf2 inh | mIDH1 inhibitor | A549 viability | Nrf2 activator
CCc1ccccc1N(C)S(=O)(=O)c1ccc2c(c1)C(C)(C)C(=O)N2C | nt | ? | 11% | 19% | 3%
COc1ccccc1CNC(=O)Cn1c(=O)oc2cc(S(=O)(=O)N3CCC(C)CC3)ccc21 | nt | ? | 16% | -6% | 0%
CCc1ccccc1OCC(=O)Nc1cc(S(=O)(=O)N2CCOCC2)ccc1N1CCCCC1 | ? | ? | 0% | -12% | 0%
COC(=O)c1ccccc1NC(=O)Cn1ncc2c(C)n(Cc3ccc(F)cc3)c(C)c2c1=O | nt | ? | -2% | -18% | 0%
Clc1ccc(Cn2c(-c3cccnc3Cl)nc3ccccc32)c(Cl)c1 | 0% | 18µM* | 3% | ? | 2%
CCN(CC)CCOC(=O)/C=C/c1ccccc1 | 29% | 4% | 6% | 11% | 5%
Cc1ccc(NC(=O)c2ccc3c(c2)C(=O)N(CC2CCCO2)C3=O)cc1C (stereo not given) | -9% | ? | 0% | 2% | 3%
CC1(C)CC(N2CCN(Cc3ccccc3)CC2)=CC(=[N+]2CCCCC2)C1 | 0.73µM* | 18µM* | 5% | -19% | -1%
Cc1cncn1CCc1nc2c3ccccc3nc(SCC(=O)Nc3cccc(Cl)c3)n2n1 | ? | -18% | 10% | 16µM* | 16%
Cc1ccc(Cl)cc1N1CCN(C(=O)COc2ccc(S(=O)(=O)NC(C)C)cc2)CC1 | 7.3µM* | 21µM* | -3% | -10% | 0%
Cc1ccc2c(CC(=O)Nc3ccc(S(=O)(=O)N4CCCC(C)C4)cc3)coc2c1 (stereo not given) | nt | 21µM* | -15% | -8% | 1%
Cc1ccc(C(=O)N2CCCCC2)cc1S(=O)(=O)N1CCCC1 | -7% | -5% | 0% | 1% | -1%
Nc1ccn([C@@H]2O[C@H](CO)[C@@H](O)[C@H]2O)c(=O)n1 | nt | -16% | 14% | 2% | -1%
Cc1ccc(N=Cc2c(C)[nH]n(-c3nc4ccccc4[nH]3)c2=O)cc1 | 27% | 21µM* | -2% | 7% | -1%
O=C(CCCN1C(=O)/C(=C/c2ccccc2Cl)SC1=S)Nc1ccccn1 | ? | 21µM* | -2% | -23% | 1%
COc1ccc(NC(=O)CSc2nc(-c3cccc(C)c3)[nH]c2-c2ccccc2)cc1OC | nt | 23µM* | -6% | ? | -1%
Cc1ccc(C)c(NS(=O)(=O)c2cc(C(=O)NCC3CCCO3)ccc2C)c1 (stereo not given) | ? | -12% | 8% | -4% | -1%
C[C@@H]1CN([C@@H](C)CO)C(=O)CCCn2nncc2CO[C@H]1CN(C)S(=O)(=O)c1ccc2ccccc2c1 | nt | nt | -1% | nt | 0%
COc1ccc2c(Sc3ccc(Cl)cc3)c(C(=O)N3CCC(C)CC3)[nH]c2c1 | nt | ? | 19% | 9% | 6%
O=C(Nc1nnc(-c2ccccc2F)s1)C1CCCO1 (stereo not given) | ? | ? | 5% | -2% | 3.2µM*
O=C(Nc1ccc(Cl)cn1)c1ccc(COc2ccccc2Br)o1 | ? | ? | 9% | 2% | 6%
CC1CCCC(C)N1C(=O)c1cccc2c1-c1ccccc1/C2=N/O (stereo not given) | 21µM* | 19% | 5% | -8% | -1%
FC(F)(F)c1cccc(Nc2cc(-c3ccccc3)nc3ncnn23)c1 | -5% | -15% | -8% | 17% | -1%
Cc1ccc(-n2nc3c(=O)n(C(C)C(=O)NCc4ccc(Cl)cc4)nc(C)c3c2C)cc1 (stereo not given) | ? | 10µM* | -8% | -19% | 2%
CCOc1ccc(NC(=O)CN2CCN(C3c4ccccc4-c4ccccc43)CC2)cc1 | 13µM* | 10% | 2% | -4% | 1%
SMILES | ELG1 DNA repair | Nrf2 inh | mIDH1 inhibitor | A549 viability | Nrf2 activator
OC(c1ccccc1)(c1nc(-c2ccccc2)cs1)C(F)(F)F (stereo not given) | nt | nt | nt | nt | 0%
CC[n+]1c(/C=C/N(C)c2ccccc2)n(-c2ccccc2)c2ccc(-c3nc4ccccc4s3)cc21 | 4.1µM* | ? | -16% | ? | -3%
O=C(NC1CCCC1)c1ccc2c(c1)N(Cc1ccccc1F)C(=O)c1ccccc1S2 | nt | nt | 5% | -6% | 1%
CSc1ccccc1OCc1cc(C(=O)NC2CCc3ccccc32)no1 (stereo not given) | 18% | 14% | 0% | 3% | 0%
CCc1nnc(NC(=O)CSc2nccn2-c2cccc(C)c2C)s1 | 9.2µM* | ? | -10% | ? | 3%
COc1ccccc1Nc1nc(-c2sc(NC(=O)CC(C)C)nc2C)cs1 | ? | 11% | 6% | 2% | -2%
O=C(Nc1ccn(Cc2c(F)c(F)cc(F)c2F)n1)c1cccc(Cn2cc([N+](=O)[O-])cn2)c1 | ? | nt | -5% | 4% | 0%
Cc1cccc(-c2noc(-c3cccnc3NCc3ccco3)n2)c1 | nt | ? | 1% | -5% | 22%
CCCCC(=O)Nc1ccc(NC(=O)c2ccccc2OC)cn1 | 18µM* | ? | -3% | -15% | 0%
CCOc1nc2c(c(-c3cccs3)c1C#N)Cc1ccccc1-2 | -2% | -1% | 3% | -6% | 0%
O=C(Nc1nnc(-c2ccccc2Cl)o1)c1ccco1 | ? | nt | 9% | 2% | 13µM*
CCCN(CCC)c1nc(N)nc(C#N)n1 | nt | -18% | nt | 0% | nt
COc1ccc(CC(=O)OCN2C(=O)c3ccccc3C2=O)cc1OC | ? | 1% | 0% | 1% | 2%
CCN1CCN(c2c(/C=C3\SC(=S)N(Cc4ccco4)C3=O)c(C)c(C#N)c(=O)n2C)CC1 | 9% | -31% | -10% | 0% | 10%
Nc1nc(SCc2ccc(Cl)cc2Cl)nc2nc3c(cc12)CCCC3 | -1% | 23µM* | 0% | -16% | 4%
CCc1ccc(N/C(N)=N/c2nc(CSc3ccccn3)cc(=O)[nH]2)cc1 | 23µM* | -15% | -4% | -12% | 3%
Nc1nn(-c2ccccc2)c(N)c1N=Nc1ccc2c(c1)OCO2 | ? | -10% | 5% | 15µM* | -1%
COc1ccc(-c2nnc(SCC(=O)Nc3ncc(C)s3)n2-c2ccccc2)cc1OC | 21µM* | -3% | -1% | -21% | -1%
Cc1ccc(C(=O)NC(=C(Cl)Cl)S(=O)(=O)c2ccc(C)cc2)cc1 | -9% | 0% | -5% | -13% | 11µM*
Cc1ccc(S(=O)(=O)N2CCN(c3nc(-c4cncnc4)nc4ccccc34)CC2)cc1 | nt | -9% | nt | -4% | nt
NC(=S)n1[nH]c(-c2ccc([N+](=O)[O-])cc2)c(N=Nc2ccc(Cl)cc2)c1=O | 2.9µM* | 5.2µM* | -9% | ? | 0%[9.22 µM]
Cc1cccn2cc(CNS(=O)(=O)c3ccc4ccccc4c3)nc12 | ? | 13µM* | 5% | -7% | 0%
CCS(=O)(=O)c1oc(-c2ccc(F)cc2)nc1S(=O)(=O)c1ccc(Br)cc1 | nt | ? | -24% | ? | 0%
O=C(NCC1OCCc2ccccc21)c1ccco1 (stereo not given) | 30% | ? | 1% | 4% | 11µM*
